Laboratory results taken from the supplement of paper PMC11732987, “Enantioselective OTUD7B fragment discovery through chemoproteomics screening and high-throughput optimisation” (Communications Chemistry, 2025).

Legend:
Assay in all cases: log2 ratio of Biotin-Ahx-Ub-VS probe labelling (fragment/DMSO); higher = less target engagement (more negative = stronger competition), active = hit call of the paper (q ≤ 0.05, log2 ratio ≤ -1)
Conditions in all cases: compound concentration: 200 uM; treatment time: 3 h
[1] = target: USP34 (UniProt Q70CQ2)
Sequence of USP34 (Q70CQ2 whole entry, the tested form may be a part): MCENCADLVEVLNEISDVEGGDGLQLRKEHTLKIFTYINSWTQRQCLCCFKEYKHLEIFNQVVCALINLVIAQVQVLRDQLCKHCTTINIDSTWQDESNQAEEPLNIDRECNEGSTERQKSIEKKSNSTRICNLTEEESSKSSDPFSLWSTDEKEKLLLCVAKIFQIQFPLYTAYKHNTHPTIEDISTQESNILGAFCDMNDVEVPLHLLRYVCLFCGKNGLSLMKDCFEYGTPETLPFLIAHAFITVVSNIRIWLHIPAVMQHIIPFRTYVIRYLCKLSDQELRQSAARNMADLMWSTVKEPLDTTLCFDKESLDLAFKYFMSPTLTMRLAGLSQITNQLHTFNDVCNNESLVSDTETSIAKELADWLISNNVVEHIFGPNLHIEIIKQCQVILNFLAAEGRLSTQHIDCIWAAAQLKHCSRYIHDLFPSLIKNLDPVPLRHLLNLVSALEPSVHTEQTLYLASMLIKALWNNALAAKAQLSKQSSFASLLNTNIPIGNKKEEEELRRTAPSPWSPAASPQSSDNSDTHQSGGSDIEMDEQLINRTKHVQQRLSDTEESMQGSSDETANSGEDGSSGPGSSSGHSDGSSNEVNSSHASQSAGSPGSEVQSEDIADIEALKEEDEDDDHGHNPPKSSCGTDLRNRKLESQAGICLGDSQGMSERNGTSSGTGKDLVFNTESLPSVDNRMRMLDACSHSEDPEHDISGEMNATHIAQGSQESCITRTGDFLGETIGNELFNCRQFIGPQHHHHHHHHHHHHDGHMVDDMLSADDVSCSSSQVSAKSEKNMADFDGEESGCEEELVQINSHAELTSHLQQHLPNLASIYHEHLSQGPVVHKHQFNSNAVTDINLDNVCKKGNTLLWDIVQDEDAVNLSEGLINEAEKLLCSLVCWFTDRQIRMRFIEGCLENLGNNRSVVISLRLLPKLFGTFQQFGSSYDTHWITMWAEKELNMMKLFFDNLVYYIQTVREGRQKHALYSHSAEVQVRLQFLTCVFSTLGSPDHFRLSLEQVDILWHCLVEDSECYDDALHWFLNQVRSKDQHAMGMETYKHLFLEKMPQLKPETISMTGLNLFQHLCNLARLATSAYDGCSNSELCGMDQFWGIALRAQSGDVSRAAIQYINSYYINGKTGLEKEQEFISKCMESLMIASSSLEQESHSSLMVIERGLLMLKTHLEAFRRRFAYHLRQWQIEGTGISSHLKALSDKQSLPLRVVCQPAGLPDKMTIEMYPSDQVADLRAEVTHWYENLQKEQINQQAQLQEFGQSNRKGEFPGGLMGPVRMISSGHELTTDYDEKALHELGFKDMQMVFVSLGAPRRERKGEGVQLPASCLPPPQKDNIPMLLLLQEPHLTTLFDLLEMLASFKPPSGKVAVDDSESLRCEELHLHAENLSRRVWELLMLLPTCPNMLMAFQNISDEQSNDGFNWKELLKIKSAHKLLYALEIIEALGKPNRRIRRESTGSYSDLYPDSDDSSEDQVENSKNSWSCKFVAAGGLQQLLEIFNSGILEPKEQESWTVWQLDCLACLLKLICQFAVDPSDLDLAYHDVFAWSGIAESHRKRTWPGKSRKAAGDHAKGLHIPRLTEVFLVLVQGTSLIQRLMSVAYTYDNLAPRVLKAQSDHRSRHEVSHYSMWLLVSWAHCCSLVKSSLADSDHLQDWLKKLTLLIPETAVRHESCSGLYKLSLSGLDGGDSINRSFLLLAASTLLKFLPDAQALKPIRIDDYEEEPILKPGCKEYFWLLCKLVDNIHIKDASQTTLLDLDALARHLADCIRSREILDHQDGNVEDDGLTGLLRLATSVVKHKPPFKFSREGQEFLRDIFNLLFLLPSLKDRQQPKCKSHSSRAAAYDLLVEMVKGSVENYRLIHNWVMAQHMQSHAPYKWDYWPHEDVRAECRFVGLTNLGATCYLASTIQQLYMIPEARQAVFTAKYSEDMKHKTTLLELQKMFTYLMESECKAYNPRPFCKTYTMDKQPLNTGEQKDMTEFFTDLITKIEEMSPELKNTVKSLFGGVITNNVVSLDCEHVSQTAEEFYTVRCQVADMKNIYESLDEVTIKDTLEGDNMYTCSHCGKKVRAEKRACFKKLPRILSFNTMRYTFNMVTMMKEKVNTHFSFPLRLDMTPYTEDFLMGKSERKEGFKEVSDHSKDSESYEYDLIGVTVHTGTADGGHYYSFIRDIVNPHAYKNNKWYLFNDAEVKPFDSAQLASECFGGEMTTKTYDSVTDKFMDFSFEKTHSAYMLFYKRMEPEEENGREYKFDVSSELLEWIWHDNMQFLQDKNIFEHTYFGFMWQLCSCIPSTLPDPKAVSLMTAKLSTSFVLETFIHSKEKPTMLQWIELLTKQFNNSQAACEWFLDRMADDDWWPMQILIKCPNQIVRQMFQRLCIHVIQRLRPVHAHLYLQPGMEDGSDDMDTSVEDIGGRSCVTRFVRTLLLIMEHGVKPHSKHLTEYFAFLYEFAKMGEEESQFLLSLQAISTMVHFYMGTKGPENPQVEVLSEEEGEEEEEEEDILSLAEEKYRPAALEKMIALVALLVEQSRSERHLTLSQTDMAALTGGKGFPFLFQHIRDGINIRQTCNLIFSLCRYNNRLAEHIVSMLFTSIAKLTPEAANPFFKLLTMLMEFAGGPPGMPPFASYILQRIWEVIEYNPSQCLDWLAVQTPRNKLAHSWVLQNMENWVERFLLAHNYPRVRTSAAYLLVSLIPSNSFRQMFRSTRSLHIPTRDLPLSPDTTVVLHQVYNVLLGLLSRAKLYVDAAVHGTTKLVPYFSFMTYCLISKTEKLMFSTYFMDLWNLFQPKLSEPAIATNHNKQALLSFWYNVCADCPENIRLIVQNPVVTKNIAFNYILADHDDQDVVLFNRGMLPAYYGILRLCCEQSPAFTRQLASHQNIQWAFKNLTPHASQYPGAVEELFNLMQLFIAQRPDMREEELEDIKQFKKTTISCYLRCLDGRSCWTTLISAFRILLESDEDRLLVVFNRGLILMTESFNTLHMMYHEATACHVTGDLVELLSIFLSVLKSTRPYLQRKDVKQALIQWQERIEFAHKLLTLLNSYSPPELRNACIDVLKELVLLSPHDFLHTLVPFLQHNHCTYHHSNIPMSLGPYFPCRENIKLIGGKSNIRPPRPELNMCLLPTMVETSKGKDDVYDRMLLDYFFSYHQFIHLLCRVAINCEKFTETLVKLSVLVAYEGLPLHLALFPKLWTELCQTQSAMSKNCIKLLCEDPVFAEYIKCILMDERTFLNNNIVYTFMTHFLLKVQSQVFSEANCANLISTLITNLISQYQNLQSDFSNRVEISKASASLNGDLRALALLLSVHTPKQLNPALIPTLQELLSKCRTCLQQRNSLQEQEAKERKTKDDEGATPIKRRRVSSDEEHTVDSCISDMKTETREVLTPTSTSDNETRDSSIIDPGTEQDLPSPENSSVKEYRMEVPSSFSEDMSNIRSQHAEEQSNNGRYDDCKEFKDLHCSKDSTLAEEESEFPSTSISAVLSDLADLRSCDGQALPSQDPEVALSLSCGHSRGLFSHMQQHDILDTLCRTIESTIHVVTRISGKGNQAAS
Outline: (§1)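 HEK293T lysate (495 µg per sample, in Tris/CHAPS/IGEPAL buffer with protease inhibitors) was treated in triplicate with fragment at 200 µM or with DMSO for 3 h. It was then treated with Biotin-Ahx-Ub-VS (0.5 µM final) for 1 h. Labelled DUBs were NeutrAvidin-enriched, digested with LysC and trypsin, and run by diaPASEF LC-MS/MS. Spectronaut label-free quantities were global-median-normalised. Values are average log2 ratios fragment/DMSO by unpaired t-test, using proteins with ≥2 unique peptides.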

[2] = target: T1, USP36 (UniProt Q9P275)
T1 sequence (whole entry): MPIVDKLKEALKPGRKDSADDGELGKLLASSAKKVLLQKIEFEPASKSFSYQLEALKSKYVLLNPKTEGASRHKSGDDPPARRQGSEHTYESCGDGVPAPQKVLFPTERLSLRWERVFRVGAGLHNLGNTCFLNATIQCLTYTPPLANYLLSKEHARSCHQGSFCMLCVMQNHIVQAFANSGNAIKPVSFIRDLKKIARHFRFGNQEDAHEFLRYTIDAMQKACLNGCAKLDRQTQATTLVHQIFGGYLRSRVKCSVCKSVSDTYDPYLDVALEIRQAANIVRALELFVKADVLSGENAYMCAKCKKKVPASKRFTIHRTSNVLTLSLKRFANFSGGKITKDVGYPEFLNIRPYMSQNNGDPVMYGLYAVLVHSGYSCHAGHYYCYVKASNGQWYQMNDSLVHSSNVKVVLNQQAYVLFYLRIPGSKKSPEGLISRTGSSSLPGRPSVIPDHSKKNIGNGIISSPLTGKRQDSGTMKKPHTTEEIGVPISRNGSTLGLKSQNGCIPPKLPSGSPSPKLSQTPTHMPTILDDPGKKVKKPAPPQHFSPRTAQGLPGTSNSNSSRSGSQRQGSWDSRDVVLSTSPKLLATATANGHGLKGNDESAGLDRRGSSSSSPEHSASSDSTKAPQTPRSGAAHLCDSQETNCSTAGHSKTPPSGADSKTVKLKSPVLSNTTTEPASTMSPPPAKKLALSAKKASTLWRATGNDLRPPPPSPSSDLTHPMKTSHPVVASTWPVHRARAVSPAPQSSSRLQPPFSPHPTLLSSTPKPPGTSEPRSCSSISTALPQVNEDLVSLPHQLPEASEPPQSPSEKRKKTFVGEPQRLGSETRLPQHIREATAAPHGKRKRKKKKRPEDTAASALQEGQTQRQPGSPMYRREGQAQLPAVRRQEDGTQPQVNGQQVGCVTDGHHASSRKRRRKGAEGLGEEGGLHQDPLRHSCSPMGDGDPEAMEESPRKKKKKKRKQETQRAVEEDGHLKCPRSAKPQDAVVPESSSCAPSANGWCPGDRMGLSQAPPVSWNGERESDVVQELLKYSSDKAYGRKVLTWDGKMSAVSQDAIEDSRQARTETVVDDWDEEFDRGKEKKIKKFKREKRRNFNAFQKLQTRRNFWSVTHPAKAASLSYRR
Outline: as §1

[3] = target: T2, USP38 (UniProt Q8NB14)
T2 sequence (whole entry): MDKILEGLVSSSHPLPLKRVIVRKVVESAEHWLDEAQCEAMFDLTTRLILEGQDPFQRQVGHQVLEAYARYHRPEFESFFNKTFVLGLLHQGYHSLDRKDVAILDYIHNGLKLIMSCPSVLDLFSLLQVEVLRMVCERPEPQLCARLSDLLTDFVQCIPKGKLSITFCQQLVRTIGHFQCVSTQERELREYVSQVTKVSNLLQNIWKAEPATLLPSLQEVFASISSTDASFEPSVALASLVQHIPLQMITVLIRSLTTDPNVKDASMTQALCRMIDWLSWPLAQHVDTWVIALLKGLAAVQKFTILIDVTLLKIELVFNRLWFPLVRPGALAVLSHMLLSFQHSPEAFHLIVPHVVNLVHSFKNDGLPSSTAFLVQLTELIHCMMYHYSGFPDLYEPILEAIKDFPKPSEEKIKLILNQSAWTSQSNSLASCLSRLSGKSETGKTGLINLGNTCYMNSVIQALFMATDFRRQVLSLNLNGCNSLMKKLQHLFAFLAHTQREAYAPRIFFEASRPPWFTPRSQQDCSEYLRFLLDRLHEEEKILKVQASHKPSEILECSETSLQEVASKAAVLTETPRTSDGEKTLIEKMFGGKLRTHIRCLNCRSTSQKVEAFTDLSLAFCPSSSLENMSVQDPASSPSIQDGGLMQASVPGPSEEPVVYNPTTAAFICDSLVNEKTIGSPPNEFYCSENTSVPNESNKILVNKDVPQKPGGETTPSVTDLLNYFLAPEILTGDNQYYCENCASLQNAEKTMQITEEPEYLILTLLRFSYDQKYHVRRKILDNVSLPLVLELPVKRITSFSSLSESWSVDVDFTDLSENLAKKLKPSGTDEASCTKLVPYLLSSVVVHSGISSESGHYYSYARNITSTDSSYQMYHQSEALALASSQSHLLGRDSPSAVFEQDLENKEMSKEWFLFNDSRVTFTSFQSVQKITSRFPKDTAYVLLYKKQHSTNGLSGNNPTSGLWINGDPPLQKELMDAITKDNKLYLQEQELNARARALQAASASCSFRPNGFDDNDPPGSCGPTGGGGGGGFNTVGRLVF
Outline: as §1

[4] = target: T3, USP39 (UniProt Q53GS9)
T3 sequence (whole entry): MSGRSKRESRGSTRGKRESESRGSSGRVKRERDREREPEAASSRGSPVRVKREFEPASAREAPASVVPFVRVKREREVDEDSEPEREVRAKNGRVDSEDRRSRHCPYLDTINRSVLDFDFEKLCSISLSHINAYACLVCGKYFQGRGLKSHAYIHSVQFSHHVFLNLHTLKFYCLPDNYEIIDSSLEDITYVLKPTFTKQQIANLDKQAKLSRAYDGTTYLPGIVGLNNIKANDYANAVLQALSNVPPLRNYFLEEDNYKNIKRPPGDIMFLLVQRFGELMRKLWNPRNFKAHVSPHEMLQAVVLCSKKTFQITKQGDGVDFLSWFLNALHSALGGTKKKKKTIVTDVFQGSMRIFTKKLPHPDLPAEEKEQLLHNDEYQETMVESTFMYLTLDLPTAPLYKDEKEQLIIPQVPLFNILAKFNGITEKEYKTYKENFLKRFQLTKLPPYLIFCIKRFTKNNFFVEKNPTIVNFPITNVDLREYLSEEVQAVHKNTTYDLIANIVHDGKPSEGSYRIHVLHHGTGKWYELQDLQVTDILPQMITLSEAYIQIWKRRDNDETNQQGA
Outline: as §1

[5] = target: T4, USP4 (UniProt Q13107)
T4 sequence (whole entry): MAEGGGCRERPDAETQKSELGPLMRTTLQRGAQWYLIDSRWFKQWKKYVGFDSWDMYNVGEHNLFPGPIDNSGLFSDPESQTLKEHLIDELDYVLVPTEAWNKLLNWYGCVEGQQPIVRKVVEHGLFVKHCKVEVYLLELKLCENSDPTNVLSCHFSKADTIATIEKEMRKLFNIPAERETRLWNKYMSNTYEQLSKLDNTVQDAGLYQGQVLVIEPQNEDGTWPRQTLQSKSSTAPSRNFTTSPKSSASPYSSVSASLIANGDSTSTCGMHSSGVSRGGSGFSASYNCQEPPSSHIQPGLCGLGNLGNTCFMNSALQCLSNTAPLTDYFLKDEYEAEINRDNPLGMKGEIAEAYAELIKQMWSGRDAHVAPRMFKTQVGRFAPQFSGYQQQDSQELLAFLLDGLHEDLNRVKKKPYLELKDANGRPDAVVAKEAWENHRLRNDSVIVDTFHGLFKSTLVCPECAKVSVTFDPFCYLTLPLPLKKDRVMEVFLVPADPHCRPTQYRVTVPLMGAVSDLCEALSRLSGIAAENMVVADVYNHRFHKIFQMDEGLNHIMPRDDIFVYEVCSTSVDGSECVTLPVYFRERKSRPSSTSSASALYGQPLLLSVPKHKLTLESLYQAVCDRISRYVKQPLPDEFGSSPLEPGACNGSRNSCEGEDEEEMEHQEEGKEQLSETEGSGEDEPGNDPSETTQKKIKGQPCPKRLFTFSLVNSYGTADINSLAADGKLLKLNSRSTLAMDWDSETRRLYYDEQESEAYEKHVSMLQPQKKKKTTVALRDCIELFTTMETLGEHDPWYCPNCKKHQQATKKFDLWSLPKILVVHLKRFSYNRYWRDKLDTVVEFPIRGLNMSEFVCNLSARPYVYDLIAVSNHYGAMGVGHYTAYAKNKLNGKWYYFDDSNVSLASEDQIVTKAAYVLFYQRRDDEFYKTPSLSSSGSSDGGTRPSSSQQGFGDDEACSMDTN
Outline: as §1

Measured: log2 ratio of Biotin-Ahx-Ub-VS probe labelling

CNC(=O)C1(NC(=O)CCl)CCCCC1
inactive: [1] 0.0737 | [2] 0.00681 | [3] 0.142 | [4] 0.392 | [5] 0.249
